Data: publication PMC5540273 (PLoS ONE, 2017)
Read-outs that look alike come from different tables or passages of the source.

Assays:
LCK = conditions: concentration: 1 μM,replicates: in singlicate; n = 1
LIMK1 = conditions: concentration: 1 μM,replicates: in singlicate; n = 1
LIMK2 = conditions: concentration: 1 μM,replicates: in singlicate; n = 1
LKB1 = tested on: T1, LKB1; conditions: concentration: 1 μM,replicates: in singlicate; n = 1
T1 construct: gene STK11

LOK = tested on: T2, LOK; conditions: concentration: 1 μM,replicates: in singlicate; n = 1
T2 construct: gene STK10

LRRK2 = conditions: concentration: 1 μM,replicates: in singlicate; n = 1
LTK = conditions: n = 1
LYN = conditions: concentration: 1 μM,replicates: in singlicate; n = 1
LZK = tested on: T3, LZK; conditions: concentration: 1 μM,replicates: in singlicate; n = 1
T3 construct: gene MAP3K13

MAK = conditions: concentration: 1 μM,replicates: in singlicate; n = 1
MAP3K15 = conditions: concentration: 1 μM,replicates: in singlicate; n = 1
MAP3K1 = conditions: concentration: 1 μM,replicates: in singlicate; n = 1
MAP3K2 = conditions: concentration: 1 μM,replicates: in singlicate; n = 1
MAP3K3 = conditions: concentration: 1 μM,replicates: in singlicate; n = 1
MAP3K4 = conditions: concentration: 1 μM,replicates: in singlicate; n = 1
MAP4K2 = conditions: concentration: 1 μM,replicates: in singlicate; n = 1
MAP4K3 = conditions: concentration: 1 μM,replicates: in singlicate; n = 1
MAP4K4 = conditions: concentration: 1 μM,replicates: in singlicate; n = 1
MAP4K5 = conditions: concentration: 1 μM,replicates: in singlicate; n = 1
MAPKAPK2 = conditions: concentration: 1 μM,replicates: in singlicate; n = 1
[1] = concentration: 1 μM,replicates: in singlicate
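Also: KINOMEscan kinase panel screen.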

SMILES: Cc1ccc(C(=O)Nc2ccc(Oc3ccc4nc(NC(=O)C5CC5)cn4c3)c(F)c2)c(=O)n1-c1ccccc1
- %Inh (LCK): 99.2%
- %Inh (LIMK1): 42%
- %Inh (LIMK2): 21%
- %Inh (LKB1): 34%
- %Inh (LOK): 99.9%
- %Inh (LRRK2): 0%
- %Inh (LTK; [1]): 38%
- %Inh (LYN): 57%
- %Inh (LZK): 0%
- %Inh (MAK): 0%
- %Inh (MAP3K15): 0%
- %Inh (MAP3K1): 0%
- %Inh (MAP3K2): 0%
- %Inh (MAP3K3): 5%
- %Inh (MAP3K4): 12%
- %Inh (MAP4K2): 0%
- %Inh (MAP4K3): 16%
- %Inh (MAP4K4): 0%
- %Inh (MAP4K5): 0%
- %Inh (MAPKAPK2): 0%

SMILES: COc1cccc(OC)c1C(=O)Nc1cccc(-c2nn3ccccc3c2-c2ccnc(Nc3cccc(F)c3)n2)c1 [GSK361065]
- %Inh (LCK): 24%
- %Inh (LIMK1): 31%
- %Inh (LIMK2): 15%
- %Inh (LKB1): 6%
- %Inh (LOK): 90%
- %Inh (LRRK2): 0%
- %Inh (LTK; 1 µM): 13%
- %Inh (LYN): 8%
- %Inh (LZK): 8%
- %Inh (MAK): 14%
- %Inh (MAP3K15): 0%
- %Inh (MAP3K1): 0%
- %Inh (MAP3K2): 7%
- %Inh (MAP3K3): 43%
- %Inh (MAP3K4): 14%
- %Inh (MAP4K2): 5%
- %Inh (MAP4K3): 0%
- %Inh (MAP4K4): 21%
- %Inh (MAP4K5): 67%
- %Inh (MAPKAPK2): 11%

SMILES: O=C(NCC1CC1)c1ccc(-c2cc(C(=O)NC3CC3)ccc2F)cc1 [GW810445]
- %Inh (LCK): 0%
- %Inh (LIMK1): 0%
- %Inh (LIMK2): 0%
- %Inh (LKB1): 68%
- %Inh (LOK): 5%
- %Inh (LRRK2): 71%
- %Inh (LTK; [1]): 28%
- %Inh (LYN): 0%
- %Inh (LZK): 0%
- %Inh (MAK): 0%
- %Inh (MAP3K15): 0%
- %Inh (MAP3K1): 0%
- %Inh (MAP3K2): 0%
- %Inh (MAP3K3): 0%
- %Inh (MAP3K4): 0%
- %Inh (MAP4K2): 0%
- %Inh (MAP4K3): 0%
- %Inh (MAP4K4): 0%
- %Inh (MAP4K5): 0%
- %Inh (MAPKAPK2): 0%

SMILES: Cn1ccc2ncnc(Oc3ccc(NC(=O)Nc4cccc(C(F)(F)F)c4)c(F)c3)c21
- %Inh (LCK): 75%
- %Inh (LIMK1): 0%
- %Inh (LIMK2): 2%
- %Inh (LKB1): 0%
- %Inh (LOK): 99.9%
- %Inh (LRRK2): 31%
- %Inh (LTK; [1]): 84%
- %Inh (LYN): 24%
- %Inh (LZK): 0%
- %Inh (MAK): 27%
- %Inh (MAP3K15): 0%
- %Inh (MAP3K1): 0%
- %Inh (MAP3K2): 0%
- %Inh (MAP3K3): 18%
- %Inh (MAP3K4): 13%
- %Inh (MAP4K2): 0%
- %Inh (MAP4K3): 20%
- %Inh (MAP4K4): 17%
- %Inh (MAP4K5): 40%
- %Inh (MAPKAPK2): 22%

SMILES: CN1CCN(CCNc2nc3cc(Oc4ccc(NC(=O)Nc5cc(C(F)(F)F)ccc5F)cc4)ccc3[nH]2)CC1.Cl.Cl [GW768504]
- %Inh (LCK): 22%
- %Inh (LIMK1): 0%
- %Inh (LIMK2): 2%
- %Inh (LKB1): 38%
- %Inh (LOK): 95.2%
- %Inh (LRRK2): 0%
- %Inh (LTK; [1]): 19%
- %Inh (LYN): 12%
- %Inh (LZK): 0%
- %Inh (MAK): 13%
- %Inh (MAP3K15): 0%
- %Inh (MAP3K1): 0%
- %Inh (MAP3K2): 0%
- %Inh (MAP3K3): 0%
- %Inh (MAP3K4): 0%
- %Inh (MAP4K2): 0%
- %Inh (MAP4K3): 0%
- %Inh (MAP4K4): 1%
- %Inh (MAP4K5): 6%
- %Inh (MAPKAPK2): 4%

SMILES: O=C(Nc1ccc(Oc2ccc3nc(NC(=O)C4CC4)cn3n2)c(F)c1)c1cccn(-c2ccccc2)c1=O
- %Inh (LCK): 0%
- %Inh (LIMK1): 33%
- %Inh (LIMK2): 29%
- %Inh (LKB1): 0%
- %Inh (LOK): 99.5%
- %Inh (LRRK2): 0%
- %Inh (LTK; [1]): 29%
- %Inh (LYN): 36%
- %Inh (LZK): 0%
- %Inh (MAK): 10%
- %Inh (MAP3K15): 0%
- %Inh (MAP3K1): 0%
- %Inh (MAP3K2): 0%
- %Inh (MAP3K3): 15%
- %Inh (MAP3K4): 24%
- %Inh (MAP4K2): 0%
- %Inh (MAP4K3): 4%
- %Inh (MAP4K4): 1%
- %Inh (MAP4K5): 0%
- %Inh (MAPKAPK2): 13%

SMILES: C[C@@H]1CCN(C(=O)N2CCCC2)C[C@@H]1N(C)c1ncnc2[nH]ccc12
- %Inh (LCK): 41%
- %Inh (LIMK1): 0%
- %Inh (LIMK2): 0%
- %Inh (LKB1): 0%
- %Inh (LOK): 0%
- %Inh (LRRK2): 0%
- %Inh (LTK; [1]): 100%
- %Inh (LYN): 0%
- %Inh (LZK): 22%
- %Inh (MAK): 14%
- %Inh (MAP3K15): 31%
- %Inh (MAP3K1): 36%
- %Inh (MAP3K2): 17%
- %Inh (MAP3K3): 16%
- %Inh (MAP3K4): 7%
- %Inh (MAP4K2): 0%
- %Inh (MAP4K3): 8%
- %Inh (MAP4K4): 0%
- %Inh (MAP4K5): 0%
- %Inh (MAPKAPK2): 0%

SMILES: Cl.c1ccc(Oc2ccc(Nc3ccnc4cc(-c5ccc(CN6CCNCC6)o5)ccc34)cc2)nc1 [GW567142]
- %Inh (LCK): 82%
- %Inh (LIMK1): 0%
- %Inh (LIMK2): 0%
- %Inh (LKB1): 0%
- %Inh (LOK): 54%
- %Inh (LRRK2): 4%
- %Inh (LTK; [1]): 0%
- %Inh (LYN): 4%
- %Inh (LZK): 7%
- %Inh (MAK): 21%
- %Inh (MAP3K15): 3%
- %Inh (MAP3K1): 1%
- %Inh (MAP3K2): 0%
- %Inh (MAP3K3): 0%
- %Inh (MAP3K4): 0%
- %Inh (MAP4K2): 0%
- %Inh (MAP4K3): 0%
- %Inh (MAP4K4): 0%
- %Inh (MAP4K5): 13%
- %Inh (MAPKAPK2): 0%

SMILES: COc1cccc(C2=C(Nc3cccc(Cl)c3)C(=O)NC2=O)c1 [SB-341556]
- %Inh (LCK): 15%
- %Inh (LIMK1): 67%
- %Inh (LIMK2): 0%
- %Inh (LKB1): 0%
- %Inh (LOK): 9%
- %Inh (LRRK2): 83%
- %Inh (LTK; [1]): 86%
- %Inh (LYN): 0%
- %Inh (LZK): 0%
- %Inh (MAK): 0%
- %Inh (MAP3K15): 21%
- %Inh (MAP3K1): 28%
- %Inh (MAP3K2): 17%
- %Inh (MAP3K3): 29%
- %Inh (MAP3K4): 15%
- %Inh (MAP4K2): 0%
- %Inh (MAP4K3): 84%
- %Inh (MAP4K4): 19%
- %Inh (MAP4K5): 2%
- %Inh (MAPKAPK2): 20%

SMILES: COC(=O)c1cccc(NC(=O)NC2CCN(c3ccnc(NCc4ccc(F)cc4)n3)CC2)c1 [GSK1379860]
- %Inh (LCK): 4%
- %Inh (LIMK1): 4%
- %Inh (LIMK2): 0%
- %Inh (LKB1): 0%
- %Inh (LOK): 0%
- %Inh (LRRK2): 8%
- %Inh (LTK; [1]): 0%
- %Inh (LYN): 0%
- %Inh (LZK): 0%
- %Inh (MAK): 28%
- %Inh (MAP3K15): 0%
- %Inh (MAP3K1): 24%
- %Inh (MAP3K2): 8%
- %Inh (MAP3K3): 0%
- %Inh (MAP3K4): 22%
- %Inh (MAP4K2): 0%
- %Inh (MAP4K3): 0%
- %Inh (MAP4K4): 0%
- %Inh (MAP4K5): 0%
- %Inh (MAPKAPK2): 0%
